Hits are enriched below; roughly 4.1% of the tested compounds scored in any of these assays.
TROY NFkB inh = inhibitors of TROY-driven NF-kB signaling, primary screen, Q293 LMP1-TROYcd cells, NF-kB luciferase, uHTS. Q293 LMP1-TROYcd NF-kB luciferase reporter, 4 h. inhibition, % at 10 µM. actives 0.98% (n = 360,000);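 active = compounds whose plate-normalised and pattern-corrected inhibition of the luciferase reporter signal at the single screening dose is 50% or more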
MITF TRPM1 inh = inhibitors of MITF-dependent TRPM1 promoter reporter, primary screen, cell-based, SK-MEL-5, single point, luciferase | SK-MEL-5 TRPM1 promoter luciferase, 24 h | inhibition, % at 12.5 µM | actives 0.83% (n = 330,000) | AID 488899, 2010;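 active = mean inhibition across replicates of 60% or more, whatever share of single replicates reaches that level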
Shn3 3UTR inh = reduction of Shn3 3'UTR firefly luciferase signal, primary screen, Schnurri-3 inhibitor project, cell-based, Clone20 osteoblasts, set 2. Clone20 osteoblast Shn3 3'UTR firefly luciferase, 24 h. inhibition, % at 12.5 µM. actives 0.52% (n = 360,000);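 active = mean inhibition of at least 75% with every replicate also reaching 75%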;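 note: 0% = median of neutral control wells and 100% = pilot-screen positive control compound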
EBV LMP1 NFkB = EBV LMP1-driven NF-kappaB luciferase reporter inhibitors, primary screen, cell-based, luminescence, single point. actives 0.69% (n = 350,000). LMP1-induced NF-kappaB luciferase reporter cells. inhibition, % at 12.5 µM; in the data active = inhibition above about 41%;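 note: 0% = neutral control wells and 100% = reference inhibitor control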
TWEAK-Fn14 inh = inhibitors of TWEAK-Fn14 signaling, primary screen, luciferase reporter cells, uHTS; inhibition, % at 10 µM; actives 2% (n = 360,000); AID 1159606, 2016; TWEAK-stimulated Fn14 reporter cells, luciferase luminescence, 8 h; in the data active = inhibition above about 50%
Peg3 prom inh-1 = Peg3 promoter-driven luciferase inhibitors, primary screen, cell-based, HeLa, luciferase luminescence. HeLa PEG-Prom luciferase reporter, overnight. inhibition, % at 20 µM. AID 588405, 2011. actives 1.7% (n = 360,000);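 active = inhibition of at least 50% at 20 µM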
Peg3 prom inh-2 = Peg3 promoter reporter inhibitors, retest, confirmation, cell-based, HeLa, luciferase reporter, single concentration. shares compounds with Peg3 prom inh-1. HeLa PEG-Prom luciferase reporter, luminescence, overnight. inhibition, % at 20 µM. actives 84% (n = 1,300). AID 602417, 2012;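 active = at 20 µM dose, 40% or more inhibition averaged across four replicates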
* hit, by the source's call; . = no result given.

SMILES	TROY NFkB inh	MITF TRPM1 inh	Shn3 3UTR inh	EBV LMP1 NFkB	TWEAK-Fn14 inh	Peg3 prom inh-1	Peg3 prom inh-2
CN1CCN(C2Cc3cc(F)ccc3Sc3ccc(Cl)cc32)CC1 (centres undefined)	-6	-15	11	-6	2	23	.
Cc1ccc(S(=O)(=O)N2C(=O)CCC2C(=O)N2CCCCC2)cc1 (centres undefined)	-2	8	1	2	1	8	.
COc1ccc2c(c1OC)C(=O)O[C@@H]2[C@H]1c2c(cc3c(c2OC)OCO3)CCN1C	-1	-11	1	-2	-2	-1	.
O=[N+]([O-])CC1(n2nc3ccccc3n2)CCCCC1	18	1	5	1	37	67*	-2
O=C(CCc1ccccc1)OCCN1CCOCC1	3	2	-25	-3	3	-13	.
Cc1cccc(NC(=O)c2nc[nH]c2C(=O)NCCCCNC(=O)c2[nH]cnc2C(=O)Nc2cccc(C)c2)c1	5	-1	4	-2	34	78*	37
COCCNC(=O)/C(C#N)=C/C=C/c1ccccc1[N+](=O)[O-]	-23	51	52	-94	46	53*	14
CC(C)n1cc(CN2CCC(C(=O)Nc3cccc(-c4cccc(Cl)c4)c3)CC2)cn1	6	38	18	2	-19	111*	98*
CCOc1cccc2sc(NC(=O)CCS(=O)(=O)c3ccccc3)nc12	-1	13	12	9	4	53*	.
COc1ccc(C=NNC(=S)NN=Cc2ccc(OC)c(OC)c2)cc1OC	-7	-37	4	-4	-9	-71	.
C=CCn1c(C)cc(C(=O)COc2ccc(C)nc2[N+](=O)[O-])c1C	13	27	50	24	65*	61*	69*
O=C1CC(c2ccccc2)=NN1c1nc(-c2ccccc2)cs1	35	-5	-34	-3	-9	-40	.
CCN1CCN(CCNC(=O)c2ccc(/C=C3\Sc4ccccc4N(Cc4ccccc4F)C3=O)cc2)CC1	65*	5	-3	8	-66	109*	99*
O=C(O)C(Cc1ccccc1)N=C(NS(=O)(=O)c1ccccc1)c1ccccc1 (centres undefined)	-1	13	8	-1	-2	-6	.
CN(C)c1ccc(/C=C2\SC(=O)N(CCc3nnc(N)s3)C2=O)cc1	77*	83*	69	73*	94*	72*	54*
O=c1c2ccccc2oc2cc(C#CC3(O)CCCCC3)ccc12	87*	49	42	11	101*	60*	59*
Oc1[nH]c2ccc(Br)cc2c1N=NC(=S)N1CCOCC1	49	99*	97*	10	105*	76*	85*
COc1ccc(C)cc1NC(=O)ON=C1CCCCC1	-6	.	-15	.	-19	-73	.
NC(=O)C1CCN(C2=C(Cl)C(=O)c3ccccc3C2=O)CC1	-7	88*	98*	78*	7	73*	98*
O=S(=O)(NC1CC(NS(=O)(=O)OCC(Cl)(Cl)Cl)C2CCCCC12)OCC(Cl)(Cl)Cl (centres undefined)	8	10	15	-9	5	57*	93*
O=S(=O)(Nc1ccc2c(c1)OCCO2)c1ccc(F)c(F)c1	0	4	8	4	20	-4	.
Cc1ccc(Oc2ccc(NC(=O)Cn3ccsc3=N)cc2)cc1	-39	15	-18	7	17	53*	21
C=CCn1c(=O)c(C(=O)NC2CC2)c(O)c2cc(OC)c(OC)cc21	1	-7	-3	-2	17	4	.
COc1ccc(CN2CCN(C3CCC3)CC2CCO)c(F)c1 (centres undefined)	-3	15	4	1	11	17	.

Source: PubChem (several laboratories)
